Laboratory results taken from PubChem BioAssay (NCATS).
Inconclusive results are not listed. Unmarked numbers belong to inactive results. The call rests on the fitted dose curve; in most records, active means well fitted inhibition curve with a large enough effect; inconclusive means small, poorly fitted or top-dose-only effect; inactive means flat fitted curve, though single readings scatter. Where a SMILES comes first, the peptide text is derived from it. [ ]: non-standard residue; d: D form. Ala(indol-2-yl) = N[C@@H](Cc1cc2ccccc2[nH]1)C(=O)O; Aib = CC(C)(N)C(=O)O

target: Calcium and integrin-binding protein 1 (Homo sapiens) (UniProt Q99828); test: Primary qHTS for Identification of Calcium Integrin Binding Protein 1 (CIB1) Competitor (AID 1508620); conditions: CIB1-GST / FITC-alphaIIb peptide fluorescence polarization; series mostly up to 114 µM; activity change, negative = inhibition: at the top concentration; further: top concentration of the series differs between compounds
How it was run: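 Fluorescence polarization competition: GST-tagged CIB1 (1 uM final) preincubated with compound 15 min at room temperature, then FITC-labelled alphaIIb peptide (100 nM final) added. After 15 min at room temperature, polarization read at Ex 480/Em 540.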
On the % scale 0 is the no-effect control and ±100 the full control effect.

Chain of Calcium and integrin-binding protein 1 (Homo sapiens) (Q99828 whole entry, looked up): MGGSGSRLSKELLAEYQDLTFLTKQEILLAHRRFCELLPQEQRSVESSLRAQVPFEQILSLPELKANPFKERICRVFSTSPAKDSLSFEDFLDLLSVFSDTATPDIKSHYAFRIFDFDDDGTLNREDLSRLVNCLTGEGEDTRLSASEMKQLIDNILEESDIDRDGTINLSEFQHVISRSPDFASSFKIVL

SMILES | activity change, negative = inhibition
CC[C@@H]1C[C@H]2CC[C@H](O2)[C@H](C)C(=O)O[C@@H](C)C[C@@H]2CC[C@@H](O2)[C@@H](C)C(=O)O[C@H](CC)C[C@H]2CC[C@H](O2)[C@H](C)C(=O)O[C@@H](C)C[C@@H]2CC[C@@H](O2)[C@@H](C)C(=O)O1 | -8.45% [at 30.2 µM]
CO[C@@H]1C[C@H](O[C@H]2CC[C@@]3(C)C(CCC4C3CC[C@]3(C)[C@@H](C5=CC(=O)OC5)[C@@H](OC(C)=O)CC43O)C2)O[C@H](C)[C@@H]1O[C@H]1O[C@H](CO[C@@H]2O[C@H](CO)[C@@H](O)[C@H](O)[C@H]2O)[C@@H](O)[C@H](O)[C@H]1O (some centres undefined) | -1.72% [at 30.2 µM]
CO[C@H]1C[C@H](O[C@H]2CC[C@@]3(C)C(=CCC4C3CC[C@]3(C)[C@@H](C5=CC(=O)OC5)CC[C@]43O)C2)O[C@@H](C)[C@@H]1O[C@@H]1O[C@H](CO[C@@H]2O[C@H](CO)[C@@H](O)[C@H](O)[C@H]2O)[C@@H](O)[C@H](O)[C@H]1O (some centres undefined) | -0.543% [at 30.2 µM]
C=C1[C@@H](C)[C@H]2[C@H](Cc3ccccc3)NC(=O)[C@]23[C@H](OC(C)=O)/C=C/[C@](C)(O)C(=O)[C@@H](C)C/C=C/[C@H]3[C@@H]1O | 1.66%
CC(=O)OC[C@]12C[C@H](OC(=O)CC(C)C)C(C)=C[C@H]1O[C@@H]1[C@H](O)C[C@@]2(C)[C@]12CO2 | 0.521% [at 57.7 µM]
COc1ccc2c3c([nH]c2c1)C(C=C(C)C)N1C(=O)C2CCCN2C(=O)C1C3 (centres undefined) | 3.03% [at 57.7 µM]
CC(C)(NC(=O)[C@@H](N)Cc1ccc(O)cc1)C(=O)N[C@@H](Cc1cc2ccccc2[nH]1)C(=O)N[C@@H](Cc1ccccc1)C(=O)O (H-Y[Aib][Ala(indol-2-yl)]F-OH) | 3.77% [at 30.2 µM]
C[C@]12CC[C@H](O)C[C@H]1CC[C@@H]1[C@@H]2[C@H](O)C(=O)[C@]2(C)[C@@H](c3ccc(=O)oc3)CC[C@]12O | -8.8%
CC(=O)OC[C@]12C[C@H](OC(=O)CC(C)C)C(C)=C[C@H]1O[C@@H]1[C@H](O)[C@@H](OC(C)=O)[C@@]2(C)[C@@]12CO2 | 1.1% [at 57.7 µM]
CC1=C[C@H]2O[C@@H]3C[C@H]4OC(=O)/C=C/C=C/C(=O)OCC/C(C)=C/C(=O)OC[C@@]2(CC1)[C@]4(C)[C@]31CO1 | -0.132% [at 57.7 µM]
CC1CCCC(=O)CCC/C=C/c2cc(O)cc(O)c2C(=O)O1 (centres undefined) | 1.26% [at 57.7 µM]
O=C(OC[C@H]1O[C@@H](Oc2ccc(O)cc2CO)[C@H](O)[C@@H](O)[C@@H]1O)c1ccccc1 | 1.22% [at 57.7 µM]
CC[C@@]1(O)C(=O)OCc2c1cc1n(c2=O)Cc2cc3c(OC)cccc3nc2-1 | -15.2% [at 57.7 µM]
CC(=O)OC[C@]12C[C@H](O)C(C)=C[C@H]1O[C@@H]1[C@H](O)[C@@H](O)[C@@]2(C)[C@]12CO2 | 0.806% [at 57.7 µM]
CC(=O)OC[C@]12C[C@H](O)C(C)=C[C@H]1O[C@@H]1[C@H](O)[C@@H](OC(C)=O)[C@@]2(C)[C@]12CO2 | -2.75% [at 57.7 µM]
CO[C@H]1[C@H](O)[C@H](O[C@H]2CC[C@]3(C=O)C4CC[C@]5(C)[C@H](C6=CC(=O)OC6)CC[C@]5(O)C4CC[C@@H]3C2)O[C@@H](C)[C@@H]1O (some centres undefined) | 0.46% [at 57.7 µM]
C[C@H]1O[C@@H](n2cnc3c(N)ncnc32)C[C@@H]1O | 2.99%
CO[C@H]1[C@@H](O)[C@@H](C)O[C@@H](O[C@@H]2C=C3C(OC(C)=O)CC4(O)C(CC[C@]5(C)[C@@H](C6=CC(=O)OC6)CC[C@]45O)[C@@]3(C)CC2)[C@@H]1O (some centres undefined) | 0.787% [at 30.2 µM]
CN(C)c1cc2c(cc1Sc1nc3c(N)nccc3n1CCNCC(C)(C)C)OCO2 | -8.38%
